The nature of assay [1]: inhibitors of TNFa-induced NFkB p65 translocation, primary screen, imaging, HUVEC, MLSMR starter and 10KST1 sets (AID 438).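 For inhibition: signal is the nuclear over cytoplasmic p65 intensity ratio per well.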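 Note: compound added about 3h40 before a 20 min TNFalpha stimulation.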 The following applies: HUVEC TNFa-induced p65 nuclear translocation; cell count: measured here: nuclei count (cytotoxicity indicator), at 2.08 µM; inhibition: at 2 µM, stronger effect = higher value, 0% TNFa-plus-vehicle, 100% no-TNFa wells.
Assay [2] is described as follows: reduction of polyQ htt aggregates in cells – imaging, exon1htt(103Q)mCFP cells, high-content imaging, primary screen (AID 483;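 active = visual image review flags a hit and inhibition of aggregation exceeds 20%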;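 note: compound exposure lasted 3 days before fixation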;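 for nuclei count: percent of the per-plate median nuclei count of sample wells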). The conditions noted are these: exon1htt(103Q)mCFP cell line, aggregate imaging, at 2 µM; inhibition of aggregation: stronger effect = higher value; nuclei count: measured here: cell count, toxicity.
Assay [3] is described as follows: endothelial E-selectin expression blockers – imaging, HUVEC, immunofluorescence, MLSMR starter and 10KST1 sets, primary screen (AID 487;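 active = visually confirmed hit in the image check and inhibition above 20%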;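 for inhibition: signal is fraction of cell area covered by stained E-selectin grains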;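 for nuclei count: 100% = median nuclei count of all wells on the same plate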). The following applies: HUVEC TNFalpha-induced E-selectin immunofluorescence imaging, at 2 µM; inhibition: stronger effect = higher value; nuclei count: measured here: cell number, toxicity.
Assay [4] addresses Voltage-gated potassium channel subunit beta-2 (Rattus norvegicus) (UniProt P62483). The experiment in a line: inhibitors of rat Kvbeta2 reductase activity – biochemical, NADPH fluorescence, primary screen (AID 622;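 active = fluorescence slope higher than the sample average by over 3 SD, cut at about -0.22 in these data, passing the limit was not always enough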;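 note: slope of raw intensity against log time taken from 70 to 1610 s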). The conditions noted are these: recombinant KvBeta, 4-cyanobenzaldehyde reduction, at 10 µM, stronger effect = higher value.
Assay [5] shares this target. Put plainly: enhancers of rat Kvbeta2 NADPH turnover – biochemical, NADPH fluorescence, primary screen (AID 623;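 active = NADPH fluorescence slope more negative than the mean of all samples by about 3 SD, 99.7% confidence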;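 note: fluorescence intensity change per second fitted from 20 to 320 s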). The conditions noted are these: Recombinant KvBeta, NADPH fluorescence decrease slope, 10 min; at 10 µM; stronger effect = lower value.
The target of assay [6] is Alpha-2C adrenergic receptor (Homo sapiens) (UniProt P18825). The experiment in a line: compounds altering alpha2C-coupled GIRK flux – cell-based, HEK293 alpha2C/GIRK1/2, thallium flux, primary screen (AID 624;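 active = fluorescence slope after compound addition differing from the mean of all screened samples at 99.7% confidence, in either direction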;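 note: slope of fluorescence ratio to pre-addition baseline per second over 15 to 24 s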). The following applies: thallium flux BTC fluorescence, at 10 µM, actives lie on both sides.
Alpha-2C adrenergic receptor (Homo sapiens), sequence (P18825 whole entry, looked up): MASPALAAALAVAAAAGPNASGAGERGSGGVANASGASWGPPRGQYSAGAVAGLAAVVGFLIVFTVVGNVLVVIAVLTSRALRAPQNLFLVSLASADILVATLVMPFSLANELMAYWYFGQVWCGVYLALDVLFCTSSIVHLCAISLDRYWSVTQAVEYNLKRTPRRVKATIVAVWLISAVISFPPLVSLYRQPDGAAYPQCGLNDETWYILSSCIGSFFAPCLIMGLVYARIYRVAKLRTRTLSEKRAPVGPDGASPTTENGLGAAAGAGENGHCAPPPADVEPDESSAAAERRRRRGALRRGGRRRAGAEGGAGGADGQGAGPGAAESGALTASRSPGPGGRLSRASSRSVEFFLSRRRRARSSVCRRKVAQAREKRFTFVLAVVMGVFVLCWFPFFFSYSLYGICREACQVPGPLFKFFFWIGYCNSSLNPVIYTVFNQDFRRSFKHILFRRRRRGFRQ
Assay [7] in a line: blockers of RIG-like receptor reporter activation – cell-based, Sendai virus stimulus, luciferase, 10K MLSCN set, TLR/RLR signaling modifier project, primary screen (AID 602276;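 active = inhibition at or above 50% at 10 µM; inactive = inhibition below 50%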;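 note: firefly luciferase from ISG56 promoter only with Renilla not read in this screen; 0% = Sendai virus plus DMSO and 100% = medium plus DMSO without virus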). The conditions noted are these: HEK293 RL24 IRF3 luciferase reporter, at 10 µM, stronger effect = higher value.
Assay [8] can be described thus: TLR3 IRF3 reporter activation blockers – cell-based, poly I:C stimulus, luciferase, 10K MLSCN set, primary screen (AID 602277;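 active = inhibition of the reporter signal at or above 50%; inactive = inhibition below 50%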). The following applies: HEK293-TLR3 RL24 IRF3 luciferase reporter, at 10 µM, stronger effect = higher value. Background: In a reporter assay the amount or activity of a reporter protein is the signal.

This is an account of results in PubChem BioAssay.

Active and inactive are the calls of the source.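 Rule for the calls, unless noted: active = inhibition above 20% together with a positive visual image hit; inconclusive = visual image hit but inhibition not above 20%; inactive = no visual image hit.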

Voltage-gated potassium channel subunit beta-2 (Rattus norvegicus), sequence (P62483 whole entry, looked up): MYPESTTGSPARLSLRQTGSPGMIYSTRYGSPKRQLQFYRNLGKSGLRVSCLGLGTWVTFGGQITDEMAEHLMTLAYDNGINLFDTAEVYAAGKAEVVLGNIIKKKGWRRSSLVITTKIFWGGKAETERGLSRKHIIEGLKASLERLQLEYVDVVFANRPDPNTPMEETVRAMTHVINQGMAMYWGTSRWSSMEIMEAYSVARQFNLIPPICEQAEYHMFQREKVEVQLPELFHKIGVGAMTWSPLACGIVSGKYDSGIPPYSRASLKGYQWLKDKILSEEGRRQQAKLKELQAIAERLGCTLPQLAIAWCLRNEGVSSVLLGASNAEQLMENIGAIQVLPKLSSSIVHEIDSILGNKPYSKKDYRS

In general, inhibition refers to the drop in the measured response relative to a control, in per cent. As to `CC(C)(C)C(=O)CCN1C(=O)C2(OCCO2)c2ccccc21`, the cell count in assay [1] came out at 702. Moreover, the inhibition was -4.9% (inactive) in assay [1], -140% (inactive) in assay [3], 11.4% (inactive) in assay [7] and 22.3% (inactive) in assay [8]. Moreover, the inhibition of aggregation in assay [2] was -30.1% (inactive). The nuclei count in assay [2] was 118%; in assay [3], 123%. In assay [4], the fluorescence slope was -0.497 (inactive). The NADPH fluorescence slope in assay [5] is -2.7e-05 (inactive). The slope in assay [6] is 0.00626 (inactive).

As to `CN(C)C(=O)Cn1c(SCC(=O)NC2CCCCC2)nc2ccccc21`, in assay [1], the cell count stood at 685. The inhibition in assay [1] is -3.1% (inactive); in assay [3], -68.3% (inactive); in assay [7], 5.56% (inactive); in assay [8], 31.7% (inactive). In addition, the inhibition of aggregation in assay [2] is -19.2% (inactive). The nuclei count in assay [2] was found to be 112%; in assay [3], 146%. The fluorescence slope in assay [4] was -0.41 (inactive). In addition, the NADPH fluorescence slope in assay [5] was 6.1e-06 (inactive). Further, in assay [6], the slope was 0.00698 (inactive).

For the compound `COC(=O)c1ccc2c(=O)n(CC3CCCO3)c(=S)[nH]c2c1` (centres undefined), in assay [1], the cell count stood at 548. In addition, the inhibition was 16% (inactive) in assay [1], -137% (inactive) in assay [3], 14.9% (inactive) in assay [7] and 12.3% (inactive) in assay [8]. Also, in assay [2], the inhibition of aggregation is -9.1% (inactive). The nuclei count worked out at 92.8% in assay [2] and 94.3% in assay [3]. Moreover, the fluorescence slope in assay [4] was -0.478 (inactive). Further, the NADPH fluorescence slope in assay [5] was -2.8e-05 (inactive). Besides, in assay [6], the slope is 0.00617 (inactive).

Take `O=C(c1ccccc1Cl)N1CCc2ccccc2C1`: in assay [1], the cell count came out at 645. The inhibition is -4.9% (inactive) in assay [1], -68.8% (inactive) in assay [3], -6.82% (inactive) in assay [7] and -17% (inactive) in assay [8]. Besides, the inhibition of aggregation in assay [2] was 17.3% (inactive). The nuclei count came out at 97.3% in assay [2] and 112% in assay [3]. Moreover, in assay [4], the fluorescence slope was -0.478 (inactive). Moreover, in assay [5], the NADPH fluorescence slope was -0.000194 (inactive). Also, the slope in assay [6] was 0.00482 (inactive).

In the case of `CCOc1ccccc1-c1nc(-c2ccc(C)nc2OC)no1`, in assay [1], the cell count was 404. Besides, the inhibition in assay [1] is 4.8% (inactive); in assay [3], 1.8% (inactive); in assay [7], -91.4% (inactive); in assay [8], -227% (inactive). In addition, the inhibition of aggregation in assay [2] was -2% (inactive). The figures for the nuclei count in assay [2] and in assay [3] were 82.1% and 96.3%, respectively. Moreover, the fluorescence slope in assay [4] was -0.552 (inactive). Moreover, the NADPH fluorescence slope in assay [5] is 1.8e-05 (inactive). In assay [6], the slope was 0.00778 (inactive).

Regarding `CCCN1C=CC(=C2C(=O)c3ccccc3C2=O)C=C1`, the cell count in assay [1] turned out to be 418. For the same compound, the inhibition in assay [1] is 2% (inactive); in assay [3] it was -7.6% (inactive); in assay [7], 29.8% (inactive); in assay [8], 89.4% (active). The inhibition of aggregation in assay [2] is 16.6% (inactive). The nuclei count in assay [2] was determined as 44.6%; in assay [3], 111%. The fluorescence slope in assay [4] was -0.377 (inactive). Moreover, the NADPH fluorescence slope in assay [5] is -6.2e-05 (inactive). For the same compound, the slope in assay [6] was 0.00522 (inactive).

In the case of `Cc1ccc(S(=O)(=O)N2CCC(C(=O)N3CCC[C@H]3C(=O)NCc3ccccc3)CC2)cc1`, the cell count in assay [1] amounted to 340. The inhibition in assay [1] is 3.6% (inactive); in assay [3] it was -35% (inactive); in assay [7] it was 13.5% (inactive); in assay [8] it was 23.1% (inactive). Also, the inhibition of aggregation in assay [2] was -6.4% (inactive). Besides, the results for the nuclei count in assay [2] and in assay [3] were 108% and 133%, respectively. Moreover, in assay [4], the fluorescence slope is -0.453 (inactive). Also, the NADPH fluorescence slope in assay [5] was 8.3e-05 (inactive). In addition, the slope in assay [6] was 0.00735 (inactive).

Consider `Cn1c(COc2ccc(Cl)cc2)nnc1SCC(=O)NC1CCCCC1`, for which, in assay [1], the cell count amounted to 328. For the same compound, the inhibition was -1.3% (inactive) in assay [1], -90.6% (inactive) in assay [3], -9.58% (inactive) in assay [7] and -7.85% (inactive) in assay [8]. The inhibition of aggregation in assay [2] was 19.6% (inactive). Moreover, the nuclei count in assay [2] worked out at 91.8%; in assay [3], 107%. Moreover, the fluorescence slope in assay [4] was -0.545 (inactive). Moreover, in assay [5], the NADPH fluorescence slope is -1.7e-05 (inactive). Further, the slope in assay [6] was 0.00395 (inactive).

In the case of `Cc1ccc(S(=O)(=O)Cn2nnnc2C(C(C)C)N2CCN(C(=O)c3ccco3)CC2)cc1` (centres undefined), the cell count in assay [1] was determined as 400. Also, the inhibition in assay [1] is -0.4% (inactive); in assay [3] it was 6.9% (inactive); in assay [7] it was 11.4% (inactive); in assay [8] it was 15.4% (inactive). Moreover, the inhibition of aggregation in assay [2] is 2.5% (inactive). The figures for the nuclei count in assay [2] and in assay [3] were 100% and 101%, respectively. In addition, in assay [4], the fluorescence slope was -0.405 (inactive). For the same compound, the NADPH fluorescence slope in assay [5] was -4.2e-05 (inactive). Further, in assay [6], the slope was 0.00633 (inactive).
